# APP 5UTR inh – inhibitors of APP translation via 5'UTR reporter, primary screen, APP 5'UTR luciferase, SH-SY5Y cells; SH-SY5Y APP 5'UTR-luciferase reporter, luminescence; inhibition, % at 2 µM; hit rate 0.82% among 190,000;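 active means inhibition above a set limit, derived from the sample mean plus 3 SD, cut at about 45% in these data; inconclusive means one replicate passes the limit while the other fails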
# Ba/F3 V617F tox – reduced viability of JAK2V617F-dependent Ba/F3 cells, primary screen, JAK2V617F inhibitor project, cell-based, Ba/F3 EpoR-JAK2V617F, luminescence; ATP luminescence; inhibition, % at 5.6 µM; hit rate 1.1% among 220,000;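 active means inhibition above the campaign mean plus 3 SD over all tested compounds, cut at about 24% in these data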;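 further: cytokine-independent growth of Ba/F3 cells driven by EpoR plus mutant JAK2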
# BaF3 tox – parental Ba/F3 cell viability inhibition, counter-screen for JAK2V617F inhibitor project, murine pro-B, CellTiter-Glo luminescence. CellTiter-Glo ATP luminescence. inhibition, % at 5.6 µM. hit rate 1.1% among 220,000. AID 1486, 2009;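 active means inhibition above a per-campaign cutoff, the mean inhibition of all tested compounds plus 3 SD, cut at about 27% in these data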
# KLF5 inh – KLF5 expression inhibitors, primary screen, DLD-1 cells, luminescence; AID 1700, 2009; hit rate 0.23% among 290,000; DLD-1 KLF5 promoter-luciferase reporter; inhibition, % at 5 µM;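 active means inhibition above a per-plate limit of that plate's mean compound inhibition plus 3 SD, cut at about 60% in these data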;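 further: higher means less KLF5 promoter-driven luciferase light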
# IEC-6 cytotox – cytotoxicity in IEC-6 intestinal epithelial cells, primary screen, cytotoxicity control for KLF5 inhibitor project, cell-based, luminescence. IEC-6 cytotoxicity, luminescence viability. inhibition, % at 5 µM. hit rate 0.78% among 290,000. AID 1825, 2009; in the data active means inhibition above about 22%
# aSyn UTR inh – MLPCN primary screen, SNCA 5' untranslated region; alpha-synuclein 5'UTR reporter, inhibitor activity; AID 1813, 2009; inhibition, % (tested at 7.5 µM); hit rate 0.82% among 300,000; in the data active means inhibition above about 60%; inconclusive means no clear call, values can overlap the other calls;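 further: H4 neuroglioblastoma cells stably carrying SNCA 5'UTR luciferase fusion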
# A number is an active result; – = inactive; ? = inconclusive; · = not tested or not shown. Sampled rows, rich in hits. Any-hit rate of the full collection: about 2.2%.
SMILES,APP 5UTR inh,Ba/F3 V617F tox,BaF3 tox,KLF5 inh,IEC-6 cytotox,aSyn UTR inh
CC(C)C(C(=O)Nc1ccc2c(c1)OCCO2)N1C(=O)c2ccccc2C1=O (stereo unspecified),–,–,93.6,–,–,–
CCCCCC(=O)NC(=S)Nc1ccccc1C(=O)OC,71.5,–,–,–,–,–
COc1ccc(/C=C/C(=O)Nc2ccc(OC)nc2)cc1,–,–,–,–,–,–
COc1ccc(NS(=O)(=O)c2ccc(Oc3ncccn3)cc2)cc1,–,–,–,–,–,–
Cc1ccc(Oc2ccc(S(=O)(=O)N3CCOCC3)cc2C(N)=O)c(-n2nc3ccccc3n2)c1,46,–,–,–,–,–
Cn1cc([N+](=O)[O-])c(C(=O)Nc2ccc(-c3nc4ccccc4[nH]3)cc2)n1,–,–,–,–,24.8,–
CC(C)OCCCNC(=O)CN1C(=O)c2cccc3cccc1c23,·,·,·,–,–,–
COCC(C)N1CC(O)=C(c2nc(-c3ccc(Cl)cc3)cs2)C1=N (stereo unspecified),–,–,–,–,–,–
C=CCNC(=O)CSc1cc([N+](=O)[O-])cc(S(=O)(=O)Cc2ccccc2)c1,–,–,38.3,–,–,–
CCOC(=O)C1(CCOc2ccccc2)CCN(Cc2ccc(O)c(OC)c2)CC1,·,·,·,–,–,–
Cc1ccc(C(=O)NNc2cc(N3CCCC3)nc(N3CCCC3)n2)cc1,–,–,–,–,–,74
COc1ccc(Cn2c(-c3ccc(C)cc3)c[n+]3ccccc23)cc1,–,90.0,70.7,–,–,–
CCOC(=O)c1nc2c(=O)n(C)c(=O)n(C)c2n(C)c1=O,·,·,·,·,·,–
CCC(=O)N(Cc1cc2ccc(C)cc2[nH]c1=O)c1ccccc1OC,·,·,·,–,–,–
O=C(NCc1ccc2c(c1)OCO2)c1cc([N+](=O)[O-])ccc1N1CCCCC1,79,63,48,–,55,–
COc1ccc2nc(SCC(=O)NC3CCCCC3)[nH]c2c1,·,·,·,–,–,–
Cc1ccc(-c2cc(-c3ccccc3)c(C#N)c(N)n2)o1,–,–,–,–,–,–
OCCNc1c2ccccc2nc2c(F)c(F)c(F)c(F)c12,87.3,–,–,–,–,–
Cc1cc(N2CCN(Cc3nc(-c4ccc(Cl)cc4)oc3C)CC2)cc(C)n1,·,–,–,–,–,–
COc1ccc2cc(C#N)c(SCC(=O)N3CC(=O)Nc4ccccc43)nc2c1,·,–,–,–,–,–
COc1ccc(C(=O)Nc2cccc(C(=O)N/N=C/c3ccc(OC)cc3OC)c2)cc1,·,·,·,–,–,83
O=C(Oc1ccccc1C(=O)Nc1ccccc1)c1ccccc1Br,58,–,–,–,–,–
CN(C)S(=O)(=O)c1ccc(-c2csc(N/N=C/c3ccco3)n2)cc1,·,–,–,–,–,–
Cn1c(CNC(=O)c2ccc(F)cc2)nc2ccccc21,–,–,–,–,–,–
Cc1ccc(-c2c[n+](Cc3ccc(Cl)cc3)c3n2CCC3)cc1,·,87,73,–,–,–
SMILES,APP 5UTR inh,Ba/F3 V617F tox,BaF3 tox,KLF5 inh,IEC-6 cytotox,aSyn UTR inh
CC(NC(=O)c1cc(COc2ccc3ncccc3c2)on1)c1ccc(F)cc1 (stereo unspecified),·,31,36,–,–,–
Cc1ccc(NC(=S)N2CC(C)OC(C)C2)cc1C (stereo unspecified),·,·,·,–,–,·
O=C(COC(=O)CCN1C(=O)/C(=C\C=C\c2ccccc2)SC1=S)Nc1cc(F)ccc1F,–,–,–,–,–,64.2
COc1ccc(-c2cc(C(=O)N3CCOCC3)no2)cc1,·,·,·,–,–,73
Clc1ccc(N=C2SCCS2)cc1,·,–,–,–,–,–
CC1=C(Sc2nc3ccccc3[nH]2)C(=O)NC(C)(C)C1,47.9,–,–,–,–,–
Cc1ccc(-n2ncc3c(SCc4ccccn4)ncnc32)c(C)c1,–,–,34.9,–,–,–
CCn1c(C)nc2cc(C(=O)N/N=C(\C)c3ccc(OC)cc3O)ccc21,–,–,–,–,–,83.9
COc1ccc(-c2oc3cc(OC)c(O)c(OC)c3c(=O)c2OC)cc1O,–,–,–,–,–,65
